Bioassay records: PubChem, National Center for Advancing Translational Sciences (NCATS)
Only some compounds are listed: those with a hit (about 0.96% of all), similar ones and a draw of the others.
A647 fluor – compound fluoresces in the A647 spectral region; Compound fluorescence, A647 channel (570/671 nm), Tris buffer; max dye-equivalent concentration, M; 59,000 tested, under 10 active; AID 592;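 note: values scaled relative to a standard on each plate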
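Buffer was dispensed, compounds and Alexa 647 standards were pin-transferred, and plates sat 15 min at room temperature. Intensity at 570/671 nm was then converted to dye-equivalent concentration using the plate's A647 standard curve.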
Fluorescein fluor – fluorescein region autofluorescence; Compound autofluorescence, 480/540 nm, fluorescein-equivalent; stronger effect = higher value; max fluorescein-equivalent concentration, M; 59,000 compounds, 0.91% hits; AID 593; in the data active = max fluorescein-equivalent concentration above about 10 nM; inconclusive = between about 1.1 nM and that limit
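Compounds were pin-transferred into 100 mM Tris buffer, pH 8.0, and incubated 15 min at room temperature. Fluorescence was read at 480 nm excitation/540 nm emission. Signals were normalized to an on-plate six-point fluorescein standard curve as dye-equivalent concentration.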
Resorufin autofl – resorufin region autofluorescence. 59,000 compounds, 0.04% hits. Compound fluorescence, resorufin region 547/598 nm, buffer; stronger effect = higher value. max dye-equivalent concentration, M
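Intrinsic fluorescence profiled in the resorufin window (ex 547 nm, em 598 nm) after 15 min at room temperature in pH 8.0 Tris buffer (100 mM); responses normalized against a six-point resorufin standard series as dye-equivalent concentration.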
TexasRed autofl – compound fluoresces in the Texas Red spectral region; Compound fluorescence, Texas Red channel, 547/618 nm; stronger effect = higher value; max dye-equivalent concentration, M; 59,000 compounds, 0.06% hits; AID 587; in the data active = max dye-equivalent concentration above about 10 nM; inconclusive = between about 1.1 nM and that limit
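Compound fluorescence was read after 15 min at room temperature in 100 mM Tris, pH 8.0, using 547 nm excitation and 618 nm emission across a concentration series. It was expressed as Texas Red dye-equivalent concentration from an on-plate standard curve.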
A488 fluor – compound fluoresces in the A488 spectral region | max dye equivalency, M | compound autofluorescence, A488 spectral region, dye equivalency; Compound Type: qHTS ECL - MLSMR | 59,000 compounds, 0.1% hits | AID 591
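Compounds pin-transferred into 100 mM Tris buffer, pH 8.0, incubated 15 min at room temperature, then imaged with 480 nm excitation/540 nm emission filters. Fluorescence converted to Alexa 488 dye-equivalent concentration via an on-plate six-point A488 standard curve.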
Rhodamine autofl – rhodamine region autofluorescence. max dye-equivalent concentration, M. Rhodamine-region fluorescence, 547/598 nm, Tris buffer; stronger effect = higher value. 59,000 compounds, 0.05% hits; in the data active = max dye-equivalent concentration above about 11 nM; inconclusive = between about 1.1 nM and that limit
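Read-out is relative fluorescence at 547 nm excitation and 598 nm emission, expressed as dye-equivalent concentration using rhodamine standards on every plate. Each compound was profiled across a concentration series after 15 min in 100 mM Tris, pH 8.0.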
An asterisk follows results filed as active; i = inactive; u = inconclusive; ! = a repeat was not active. Unless noted, the rule behind the calls is not given here.

SMILES	A647 fluor	Fluorescein fluor	Resorufin autofl	TexasRed autofl	A488 fluor	Rhodamine autofl
CC1=CC(C#N)(C#N)C(C#N)(C#N)C(c2ccccc2)N1 (centres undefined)	1.7e-09	9.24e-08M*	2.03e-08M*	3.35e-08M*	u	2.76e-08M*
CC(C)c1nnc(NC(=O)CCC(=O)NCc2ccc3c(c2)OCO3)s1	2.2e-09	1.28e-07M*	i	i	u	i
Oc1ccc2cccnc2c1	4.24e-08	1.61e-08M*	i	i	i	i
CN(C)c1ccc(C(=C2C=CC(=[N+](C)C)C=C2)c2c(O)c(S(=O)(=O)O)cc3cc(S(=O)(=O)O)ccc23)cc1	1e-09	i	i	i	i	i
c1cnc(N2CCN(c3nc4ccccc4n4cnnc34)CC2)nc1	6.2e-09	i	i	i	i	i
CN1CCN(Cc2nc3cccc4c3c([n+]2[O-])-c2ccccc2-4)CC1	1e-09	1.4e-08M*	i	i	i	i
CCc1ccc(CCC(=O)O)nc1	1.2e-08	i	i	i	i	i
O=C(O)[C@@H]1Cc2c([nH]c3ccccc23)[C@@H](CCCCO)N1	5e-08	u	i	i	i	i
Cn1ncc(N=Cc2c(O)ccc3ccccc23)c1C(=O)N1CCOCC1	1e-09	1.67e-08M*	i	i	i	i
C[C@@H]1c2ccccc2Cn2cc3c(c21)C(=O)c1cccc(OP(=O)(O)OCc2ccccc2)c1C3=O	8.7e-09	8.57e-08M*	i	i	u	i
COC(=O)c1c(=O)n(O)c2ccc(OC)cc2[n+]1[O-]	2e-09	3.56e-08M*	i	i	u	i
CC(C)(C)OC(=O)N1CC=C2C(C#N)=C(N)C(C#N)(C#N)[C@H](c3cccnc3)[C@H]2C1	7.72e-08	u	i	i	i	i
O=C(/C=C\c1ccc(O)c(O)c1)O[C@H]1C[C@@](O)(C(=O)O)C[C@H](O)[C@@H]1O	2.43e-08	i	i	i	i	i
COc1ccc(-c2coc3ccc(O[C@@H]4O[C@@H](COC(C)=O)[C@@H](OC(C)=O)[C@@H](OC(C)=O)[C@H]4OC(C)=O)c(OC(C)=O)c3c2=O)cc1	1.19e-08	i	i	i	i	i
COc1ccccc1-c1nc(N2CCOCC2)c2ccccc2n1	1e-09	i	i	i	i	i
CCCn1c(=C(C#N)C#N)s/c(=C2\C=Cc3ccccc3N2CC)c1=O	9.4e-09	2.1e-08M*	u	u	i	u
O=C(NCc1ccc2[nH]c3c(c2c1)CCCC3)N1CCOCC1	1e-09	1.46e-08M*	i	i	i	i
COCCn1c(=O)c(-c2cccc(C#N)c2)nc2cnc(Nc3ccccc3)nc21	1.88e-08	u	i	i	i	i
Cc1cccc(-c2c3c(=O)n(C)c(=O)n(C)c3c3cccnn23)c1	1e-09	1.06e-08M*	i	i	i	i
CCOC(=O)N1CCN(c2nc3ccccc3nc2C(C#N)C(=O)NCCc2ccccc2)CC1 (centres undefined)	1e-09	1.13e-08M*	i	i	i	i
O=S(=O)(NC1CCCCCC1)c1cccc2cccnc12	4.9e-09	i	i	i	i	i
CC(C)(C)OC(=O)N1CC=C2C(C#N)=C(N)C(C#N)(C#N)C(c3cccs3)C2C1 (centres undefined)	4.06e-08	1.83e-08M*	i	i	i	i
COCCn1c(=O)c(-c2cccs2)nc2cnc(Nc3ccccc3)nc21	2.57e-08	2.69e-08M*	i	i	i	i
CCOC(=O)CSC1=NC(=O)CS1	1e-09	2e-08M*	i	i	i	i
COc1ccc(NC(=O)N2CCC3(CC2)CCN(C(=O)c2cnccn2)CC3)cc1	2.05e-08	i	i	i	i	i
SMILES	A647 fluor	Fluorescein fluor	Resorufin autofl	TexasRed autofl	A488 fluor	Rhodamine autofl
S=C1NCN2CCN(CC2)CNC(=S)C(=S)NCN2CCN(CC2)CNC1=S	4.1e-09	i	i	i	i	i
COc1cccc(Cn2c(=O)c(-c3cccc(C#N)c3)nc3cnc(Nc4ccccc4)nc32)c1	3.07e-08	1.28e-08M*	i	i	i	i
Fc1ccccc1N1CCN(c2nc3ccccc3n3nnnc23)CC1	3.06e-08	1.61e-08M*	i	i	i	i
CCC(C)(C)C(=O)O[C@@H]1C[C@H](C)C=C2C=C[C@H](C)[C@@H](CC[C@H]3C[C@@H](O)CC(=O)O3)[C@H]21	9.4e-09	u	i	i	i	i
CN(C)CCCN1CCC2(CCC(C(C)(C)C)CC2)CC1	1e-09	i	i	i	i	i
COc1cccc(-c2cc(NCc3cccc(C)c3)ncn2)c1	1e-09	u	i	i	i	i
CC(C)(CO)[C@H](O)C(=O)NCCC(=O)O	3.3e-09	i	i	i	i	i
C=CCn1c(O)c(CN2CCN(Cc3ccccc3)CC2)c(C)c(C#N)c1=O	1e-09	2.14e-08M*	i	i	i	i
C[C@@H]1[C@H]2CC[C@@H]3[C@@H]4CC=C5C[C@@H](N(C)C)CC[C@]5(C)[C@@H]4CC[C@@]32CN1C	2.87e-08	u	i	i	i	i
COc1cc(-c2[o+]c3cc(O)cc(O)c3cc2O)cc(O)c1O	1e-09	u	i	i	i	i
CCN1CCN(c2nc3ccccc3nc2C(C#N)C(=O)OCc2ccccc2)CC1 (centres undefined)	6.6e-09	u	i	i	i	i
C/C(=C\CNc1ncnc2c1ncn2[C@@H]1O[C@@H](CO)[C@@H](O)[C@H]1O)CO	1e-09	i	i	i	i	i
CC[C@@]1(O)C(=O)OCc2c1cc1n(c2=O)Cc2cc3c(CN(C)C)c(O)ccc3nc2-1	4.7e-09	4.27e-07M*	i	u	2.05e-08M*	i
CC1(C)Cc2c(c(-c3ccco3)[nH]c(=O)c2C#N)CS1	6.1e-09	8.7e-08M*	i	u	u	i
c1ccc2c(-c3ccncc3)c[nH]c2c1	1e-09	u	i	i	i	i
C[Si](C)(c1ccc(C(=O)O)cc1)c1ccc(C(=O)O)cc1	1e-09	i	i	i	i	i
Cc1cc(N2CCOCC2)nc2ccc(Cc3ccc4nc(N5CCOCC5)cc(C)c4c3)cc12	5e-09	i	i	u	i	i
COCCn1c(=O)c(-c2ccc(OC)cc2)nc2cnc(Nc3cccc(OC)c3)nc21	3.4e-09	1.05e-08M*	i	i	i	i
O=C(O)C1Sc2[nH]c(=O)sc2C2c3cc(Cl)ccc3OC(=O)C12 (centres undefined)	1.71e-08	i	i	i	i	i
O=C(NCc1ccco1)c1cccnc1-c1nc2ccccc2s1	2.2e-08	3.5e-08M*	i	i	u	i
CC(=O)NCCNc1ncncc1-c1ccc(N(C)C)cc1	3.49e-08	u	i	i	i	i
COC(=O)c1ccc2c(c1)NC(=O)C(N1CCCC1)S2 (centres undefined)	3.52e-08	u	i	i	i	i
C=CCOC(=O)C(C#N)c1nc2ccccc2nc1N1CCN(Cc2ccccc2)CC1 (centres undefined)	1e-09	u	i	u	i	i
